Experimental findings from PubChem BioAssay (NCI) are described below.

Among the test systems are T-47D breast; BT-549 breast; MDA-MB-435 melanoma; SW-620 colon; MCF7 breast; HCT-116 colon; HCC-2998 colon; KM12 colon.
Experiment in all cases: NCI-60 one-dose screen, 48 h (100 = growth as untreated, 0 = no growth, -100 = all killed)
Common to all, as to details: 10 µM

The panel holds about 83,000 compounds, 20% with a hit somewhere; the sample as a whole holds those more often.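 Negative percent growth values reflect cell death: -40 means 40% of the cells present at the start died, and -100 means all died.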 Values without a mark were called inactive. Active and inactive are the calls of the source. How the source made its calls: active means growth percent below 10; inactive means the rest.

For `Cc1cc(OI)c(C(C)C)cc1-c1cc(C(C)C)c(OI)cc1C`, the growth in the experiment with T-47D breast was 81.6%; in the experiment with BT-549 breast it was 111%; in the experiment on MDA-MB-435 melanoma it was 112%; with SW-620 colon, 113%; in the experiment with MCF7 breast it was 92.6%; with HCT-116 colon it was 101%. Besides, the figures for the growth in the experiment on HCC-2998 colon and in the experiment on KM12 colon were 105% and 101%, respectively.
On to `COc1ccc(-c2nc(-c3ccccc3)c(-c3ccccc3)[nH]2)cc1OC1CCCC1`, for which the growth with T-47D breast is 35.1%; with BT-549 breast, 81.9%; in the experiment with MDA-MB-435 melanoma it was 78.9%; in the experiment on SW-620 colon, 82.6%; with MCF7 breast, 78.7%; with HCT-116 colon, 73.6%. Further, the growth was 69.7% with HCC-2998 colon and 43.5% in the experiment with KM12 colon.
Regarding `CCCCCCCCCCCC(=O)NCCCN(C)C`, the growth in the experiment on T-47D breast is 84.8%; in the experiment with BT-549 breast, 70.5%; with MDA-MB-435 melanoma, 94.5%; in the experiment on SW-620 colon, 102%; in the experiment with MCF7 breast, 65.7%; in the experiment on HCT-116 colon it was 67.6%. Besides, the growth in the experiment on HCC-2998 colon is 78.5%; with KM12 colon, 104%.
For the molecule `CCN(CC)c1ccc(/C=C/C2=[N+](C)c3ccccc3C2(C)C)c(C)c1`, the growth in the experiment on T-47D breast was -0.932% (active); in the experiment on BT-549 breast it was -13.2% (active); in the experiment with MDA-MB-435 melanoma, -13.7% (active); with SW-620 colon, 18.7%; in the experiment on MCF7 breast it was 3.87% (active); with HCT-116 colon it was 5.94% (active). Besides, the growth is 23.3% in the experiment with HCC-2998 colon and -34.7% (active) in the experiment on KM12 colon.
Consider `CCN(CC)CCn1c(=N)n(CC(O)c2ccc(Cl)c(Cl)c2)c2ccccc21` (stereo not given), for which the growth in the experiment with T-47D breast was 66.5%; in the experiment with BT-549 breast it was 76.7%; in the experiment on MDA-MB-435 melanoma it was 1.39% (active); with SW-620 colon, 93.5%; in the experiment on MCF7 breast it was 90%; with HCT-116 colon, 77.7%. Further, the growth was 74.5% with HCC-2998 colon and 84.4% in the experiment with KM12 colon.
For the molecule `CCOC(=O)CNC(=O)Nc1ccc(Oc2ccc(NC(=O)NCC(=O)OCC)cc2)cc1`, the growth in the experiment with T-47D breast was 106%; with BT-549 breast, 111%; in the experiment on MDA-MB-435 melanoma it was 95.4%; with SW-620 colon, 98%; in the experiment with MCF7 breast it was 76.4%; in the experiment with HCT-116 colon, 98.1%. Besides, the growth is 93.3% in the experiment with HCC-2998 colon and 105% with KM12 colon.
As for `Fc1ccc(Nc2ccnc(N3CCN(c4ccnc5cc(Cl)ccc45)CC3)n2)cc1`, the growth with T-47D breast is -0.414% (active); with BT-549 breast, 75.1%; with MDA-MB-435 melanoma it was 48.6%; with SW-620 colon it was 63.2%; in the experiment with MCF7 breast, 19.2%; in the experiment with HCT-116 colon, 15.4%. For the same molecule, the growth in the experiment with HCC-2998 colon was 62.6%; in the experiment on KM12 colon it was 42.1%.
With `N#Cc1cnc2ccc(NCc3cnc[nH]3)cc2c1Nc1ccc(F)c(Cl)c1`, the growth in the experiment with T-47D breast was 57.2%; in the experiment on BT-549 breast, 74.2%; in the experiment with MDA-MB-435 melanoma, 92.4%; in the experiment on SW-620 colon it was 71.7%; in the experiment on MCF7 breast it was 91.9%; in the experiment on HCT-116 colon, 56.1%. For the same molecule, the growth in the experiment on HCC-2998 colon was 91.4%; with KM12 colon, 84.2%.
Take `COc1cc(C2C=C(c3ccc(Cl)c(Cl)c3)N=C3SC(C)=CN32)cc(OC)c1OC` (stereo not given): the growth in the experiment with T-47D breast is 51.1%; with BT-549 breast it was 58.7%; in the experiment with MDA-MB-435 melanoma, 46.6%; in the experiment with SW-620 colon, 50.6%; with MCF7 breast, 24.6%; in the experiment on HCT-116 colon it was -25.8% (active). Moreover, the figures for the growth in the experiment with HCC-2998 colon and with KM12 colon were 90.7% and 65.1%, respectively.
With `NC1CCC(Nc2nc(NCc3ccc(-c4ccco4)nc3)c3ncn(C4CCCC4)c3n2)CC1` (stereo not given), the growth in the experiment on T-47D breast is -11.3% (active); with BT-549 breast, -25.7% (active); in the experiment with MDA-MB-435 melanoma, 11.4%; in the experiment with SW-620 colon, 7.93% (active); in the experiment on MCF7 breast it was 1.09% (active); with HCT-116 colon, 3.79% (active). Moreover, the growth with HCC-2998 colon was -19% (active); with KM12 colon, 4.05% (active).
For the molecule `Nc1c(C(=O)Nc2ccccc2F)sc2nc3c(cc12)C(=O)CCC3`, the growth in the experiment with T-47D breast is 40.2%; in the experiment on BT-549 breast, 59.8%; in the experiment with MDA-MB-435 melanoma, -25.9% (active); in the experiment with SW-620 colon it was 30%; with MCF7 breast, 22.9%; in the experiment with HCT-116 colon, 32%. Further, the values for the growth in the experiment with HCC-2998 colon and with KM12 colon were 43.8% and 24.6%, respectively.
Regarding `COC(=O)c1cnc2c(c1)Oc1ccc(Cl)cc1-c1cc(C)nn1-2`, the growth in the experiment on T-47D breast is 59.9%; in the experiment on BT-549 breast, 83.4%; in the experiment on MDA-MB-435 melanoma, 91.3%; in the experiment on SW-620 colon, 66%; in the experiment on MCF7 breast, 83.4%; in the experiment with HCT-116 colon, 42.6%. For the same molecule, the values for the growth in the experiment on HCC-2998 colon and with KM12 colon were 92.1% and 85.8%, respectively.
On to `O=[N+]([O-])C1CC2C=CC1C2` (stereo not given), for which the growth is 93% in the experiment on T-47D breast; 97.3% in the experiment with BT-549 breast; 92.7% with MDA-MB-435 melanoma; 103% in the experiment with SW-620 colon; 92.1% in the experiment on MCF7 breast; 107% with HCT-116 colon. Moreover, the growth was 102% in the experiment with HCC-2998 colon and 104% in the experiment with KM12 colon.
Take `N#CN1CC[C@H](C(=O)Nc2ncc(-c3ccccc3)s2)C1`: the growth is -44% (active) in the experiment with T-47D breast; -5.31% (active) with BT-549 breast; 0.958% (active) with MDA-MB-435 melanoma; 5.19% (active) in the experiment on SW-620 colon; 3.54% (active) with MCF7 breast; -3.16% (active) in the experiment on HCT-116 colon. For the same molecule, the growth in the experiment with HCC-2998 colon was -11.1% (active); in the experiment on KM12 colon, -6.3% (active).
`Cc1ccc2oc(=O)cc(/C(=C3/C=CC=N3)c3ccc[nH]3)c2c1`: the growth was -1.91% (active) with T-47D breast; -11.4% (active) in the experiment with BT-549 breast; -24.8% (active) in the experiment with MDA-MB-435 melanoma; 20.9% in the experiment on SW-620 colon; 7.32% (active) with MCF7 breast; 1.45% (active) with HCT-116 colon. In addition, the growth was -17% (active) with HCC-2998 colon and -17.6% (active) in the experiment on KM12 colon.
